The values below come from PubChem BioAssay AID504847 (National Center for Advancing Translational Sciences (NCATS), 2011).

Screen size: about 400,000 compounds; about 3,700 (0.93%) were called active. Inconclusive results (about 3%) are left out. This is one part of a sample in which actives are shown more often than they occur. Values without a mark were called inactive. The call rests on the fitted dose curve; in most records, active means well fitted inhibition curve with a large enough effect; inconclusive means small, poorly fitted or top-dose-only effect, or another doubt; inactive means no such curve, though single readings can be large or run the other way.
On the % scale 0 is the no-effect control and ±100 the full control effect; potency means the concentration at half of the fitted maximal effect.

Chain of Vitamin D3 receptor (Homo sapiens) (P11473 whole entry, looked up): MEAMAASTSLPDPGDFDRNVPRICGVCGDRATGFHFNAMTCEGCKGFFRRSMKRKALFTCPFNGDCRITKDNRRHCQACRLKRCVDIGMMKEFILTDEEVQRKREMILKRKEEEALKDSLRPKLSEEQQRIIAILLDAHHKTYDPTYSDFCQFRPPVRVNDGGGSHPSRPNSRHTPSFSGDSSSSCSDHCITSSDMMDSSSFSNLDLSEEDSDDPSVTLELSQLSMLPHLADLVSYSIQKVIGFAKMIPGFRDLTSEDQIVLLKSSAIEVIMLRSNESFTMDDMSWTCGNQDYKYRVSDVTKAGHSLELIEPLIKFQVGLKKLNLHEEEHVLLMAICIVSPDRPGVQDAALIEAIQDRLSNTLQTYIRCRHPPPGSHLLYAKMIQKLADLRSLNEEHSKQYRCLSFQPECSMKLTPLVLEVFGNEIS

The target of the assay is Vitamin D3 receptor (Homo sapiens) (UniProt P11473). As to the kind of experiment: Inhibitors of the vitamin D receptor (VDR): qHTS. The note with it: VDR-SRC2-3 peptide fluorescence polarization, 2 h; max response, negative = inhibition: active compounds read low. A digest of the protocol:
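VDR–SRC2-3 interaction, FP format. Cmpds 23 nl via pintool, brief spin, 2 h ambient incubation.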
As to `O=c1c(=O)n(Cc2c(F)cccc2Cl)ccn1Cc1ccccc1`, the max response, negative = inhibition was -1.19%.
`CCOC(=O)C1Sc2[nH]c(=O)sc2C(c2ccc(Cl)cc2)C1C(=O)OCC` (stereo not drawn): the Potency was 79.4 µM (active).
Take `COc1ccccc1-c1nnc(SCC(N)=O)o1`: the max response, negative = inhibition is 10.5%.
Same read-out and setting: for `COc1ccc(CCNC(=O)c2ccc3c(c2)nc(C)n3-c2ccc(Br)cc2)cc1OC` the value was 12.9%; for `O=C(CSc1nnnn1C1CCCC1)N1CCCCC1`, 12.7%.
On to `Cc1[nH]c(=O)c(C(=O)/C=C/c2ccccc2)c2c1CCCC2`, for which the max response, negative = inhibition is -23.7%.
Take `COC(=O)c1cccc(NC(=O)c2cccc(N3C(=O)CCC3=O)c2)c1`: the max response, negative = inhibition is -2.51%.
On the same count and under the same terms, to `O=C(NCCCO)C(=O)Nc1c2c(nn1-c1ccccc1)CSC2` belongs 5.32%; to `N#Cc1c(-c2ccc(F)cc2)nc(-c2ccccc2)[nH]c1=O`, 13.1%.
Still for that read-out and setting: to `COc1cc(CNC2CCCC2)c(Br)cc1OCc1ccccc1` belongs 18.9%.
Regarding `O=c1[nH]c(/C=C\c2cccc(C(F)(F)F)c2)nc(O)c1[N+](=O)[O-]`, the Potency is 44.7 µM (active).
In the case of `Cc1ccc(C)c(N2CCN(S(=O)(=O)c3ccc4c(c3)C(C(C)C)C(=O)N4)CC2)c1` (stereo not drawn), the max response, negative = inhibition is 8%.
Turning to `C[C@H]1CCC[C@@]2(C)CCCC[C@]12O`, the max response, negative = inhibition is 0.107%.
Regarding `COc1ccc(-c2cc(C(=O)NC(C(=O)O)C(C)C)c(C)o2)cc1OC` (stereo not drawn), the max response, negative = inhibition was -0.859%.
Turning to `C=C(C(C)=O)C(O)c1ccc([N+](=O)[O-])cc1` (stereo not drawn), the Potency is 50.1 µM (active).
On to `CN(C)C(=S)N=c1ssc(=S)n1Cc1ccco1`, for which the Potency was 44.7 µM (active).
Consider `COc1ccc(CNc2nc(-c3ccc(Cl)cc3)nn2S(=O)(=O)c2ccc(C)cc2)cc1`, for which the max response, negative = inhibition is -0.454%.
With `O=C(C1CCC(Cn2c(=O)c3sccc3n(Cc3ccccc3F)c2=O)CC1)N1CCCCC1` (stereo not drawn), the max response, negative = inhibition was 8.9%.
Same read-out and setting: to `COc1ccc(OCCCn2c(C)nc3cc(C)c(C)cc32)cc1` belongs 10%; to `CCOc1cc(CNC(=O)c2sc3ncnc(N(C)C4CCCCC4)c3c2C)ccc1OC`, 5.17%.
The same measure, in the same setting: for `CCC(C)NC(=O)Cn1c(=O)n(-c2ccc(Cl)cc2)c(=O)c2c3c(sc21)CCCC3` (stereo not drawn) the value was 7.47%; for `Cc1cccn2c(=O)c(/C=C(\C#N)C(N)=O)c(N3CCCCCC3)nc12`, -6.66%.
As for `C#CCOc1ccc(C2CC(=O)Nc3c2c(C)nn3-c2nc(C)cc(C)n2)cc1` (stereo not drawn), the max response, negative = inhibition was 10.7%.
For `COCCn1c(=O)c(-c2ccccc2)nc2cnc(N3CCOCC3)nc21`, the max response, negative = inhibition is 8.94%.
Same read-out and setting: for `CCCCC/C=C\C[C@H](O)/C=C/C=C/C=C/[C@@H](O)CCCC(=O)O` the value was 7.71%.
The same measure, in the same setting: to `COc1ccc(N2CCN(c3nc(-c4ccccc4F)nc4ccccc34)CC2)cc1` belongs 21.1%; to `Cc1cccc(OCCCC(=O)Nc2sc3c(c2C(N)=O)CCC(C)C3)c1` (stereo not drawn), 0.722%.
With `CCc1ccccc1N1CC(c2nc3ccccc3n2CCCCOc2ccccc2)CC1=O` (stereo not drawn), the max response, negative = inhibition was 13.5%.
On the same count and under the same terms, to `OCCN1CCN(CC/C=C2\c3ccccc3Sc3ccc(C(F)(F)F)cc32)CC1` belongs -15.9%.
Same read-out and setting: for `O=C(c1cccc(Br)c1)N1CCN(Cc2cc(=O)n3nc(-c4ccccc4)sc3n2)CC1` the value was 13%.
On to `CCOc1ccc(N(CC)C(=O)c2noc3c2COc2ccc(C)cc2-3)cc1`, for which the max response, negative = inhibition was 8.55%.
Turning to `CN(C)S(=O)(=O)N1CCC(Oc2cccc(C(=O)NCCCC3CCCC3)c2)CC1`, the Potency is 28.2 µM (active).
For the compound `O=C(NCc1ccccc1)c1cc(-c2cccc(Cl)c2)on1`, the max response, negative = inhibition was -16.6%.
On the same count and under the same terms, for `CCOCCCNC(=O)c1c(NC(=O)Cc2coc3ccc(C)cc23)sc2c1CCC2` the value was 8.22%.
For `C=CCOc1ccc(/C=C2/C(=O)ON=C2C)cc1OCC`, the Potency was 79.4 µM (active).
Consider `COc1ccccc1NC(=O)C(=O)c1cc(C)n(-c2ccccc2F)c1C`, for which the max response, negative = inhibition is 14.8%.
Still for that read-out and setting: for `CCOC(=O)c1ccc(NC(=O)C2CC(=O)N(c3ccc4c(c3)OCCO4)C2)cc1` (stereo not drawn) the value was -6.01%.
In the case of `COc1cc(C(=O)NCc2ccncc2)cc(Br)c1OCc1ccccc1`, the max response, negative = inhibition was -8.88%.
On the same count and under the same terms, to `CCOc1ccc2nc(N3CCC(C(=O)Nc4cc(C)ccc4C)CC3)sc2c1` belongs -0.819%.
On to `Cc1ccc(-n2nc(-c3ccco3)cc2C(=O)NCc2cccnc2)cc1`, for which the Potency was 70.8 µM (active).
As to `O=C(Nc1ccc(N2CCOCC2)cc1)c1ccc(-c2ccccc2[N+](=O)[O-])o1`, the max response, negative = inhibition is -16.6%.
The same measure, in the same setting: for `Cc1cccc(C2CC(=O)Oc3c2c(=O)n(C)c2ccccc32)c1` (stereo not drawn) the value was 0.823%; for `CCCn1c2ccccc2c2cnn(CC(=O)N(CC)c3cc(C)ccc3C)c(=O)c21`, 3.02%; for `CN(C)c1ccc(/C=N/NC(=O)C(O)c2ccc(Br)cc2)cc1` (stereo not drawn), 5.61%.
Consider `Cc1nnc(NC(=O)C(c2ccccc2)c2ccccc2)s1`, for which the max response, negative = inhibition is 13.7%.
With `COc1ccc(Br)cc1C1C2C=CCC(C)C2C(=O)N1Cc1ccccc1` (stereo not drawn), the max response, negative = inhibition is -6.47%.
On the same count and under the same terms, to `CCOC(=O)C1=NOC(Cn2cc(C(C)=O)c(=O)[nH]c2=O)C1` (stereo not drawn) belongs 1.11%; to `CC(C)(C)SCCNC(=O)c1cccc([N+](=O)[O-])c1`, -16.4%; to `COc1ccc(CCC(=O)NCc2ccc3c(c2)CCN3C(=O)c2ccc(F)cc2)cc1`, 1.51%.
Take `CCOC(=O)C1(CCOC)CCN(Cc2ccc(C(=O)OC)cc2)CC1`: the max response, negative = inhibition is 15.5%.
`CC(C)Oc1ccc(CC(=O)NNC(=S)Nc2ccc(Br)cc2)cc1`: the Potency was 70.8 µM (active).
On the same count and under the same terms, for `CN(C)N=Nc1ccc2nc[nH]c2c1` the value was 35.5 µM (active).
As for `COc1cc(OC)c(C2C=C(C(=O)O)Nc3ncnn32)cc1OC` (stereo not drawn), the max response, negative = inhibition is -29.8%.
For the compound `COc1ccc(C2Nc3ccc(NC(=O)COC(C)=O)cc3C(=O)N2Cc2ccccc2)cc1COc1ccc(NC(C)=O)cc1` (stereo not drawn), the max response, negative = inhibition was -2.53%.
As to `Cc1ccc(-c2nnc3c4ccccc4c(C)nn23)cc1NC(=O)c1cccc(Br)c1`, the max response, negative = inhibition is -6.72%.
As to `CC1CCN(C(=O)c2ccc3c(c2)NC(=O)CN3)CC1`, the max response, negative = inhibition was 8.33%.
Same read-out and setting: to `CCOCCn1ccc2c(OCC(=O)NCc3ccc(C)cc3)cccc2c1=O` belongs 10.6%.
Take `CCOc1ccc(N(CC)C(=O)c2cc3c(=O)oc4ccccc4c3s2)cc1`: the max response, negative = inhibition is -18%.
Still for that read-out and setting: to `CN1[C@H]2CC(OC(=O)[C@@H](CO)c3ccccc3)C[C@H]1[C@H]1O[C@H]12` (stereo partly drawn) belongs 7.07%.
`CCOc1ccc(N(CC(=O)OC)S(=O)(=O)c2c(C)noc2C)cc1`: the Potency is 89.1 µM (active).
Turning to `Cc1ccccc1NC(=O)Cn1c(=O)n(CCCCC(=O)NCc2ccccc2Cl)c(=O)c2ccccc21`, the max response, negative = inhibition is -9.56%.
Same read-out and setting: to `Cc1cccc(NC(=O)C2CCCN2S(=O)(=O)c2cccc3nsnc23)c1C` (stereo not drawn) belongs -10.9%.
With `Oc1c(C(c2ccccc2Cl)N2CCOCC2)sc2nc(-c3ccco3)nn12` (stereo not drawn), the max response, negative = inhibition is 10.6%.
On the same count and under the same terms, to `CCN(CC)S(=O)(=O)c1ccc2c(c1)nc(CN(C)C(=O)Nc1ccc(Cl)cc1)n2C` belongs 11%; to `Cc1ccc(C2CCN(C(=O)c3cnn(-c4ccccc4Cl)c3C3CCN(C(=O)OC(C)(C)C)CC3)C2)cc1` (stereo not drawn), 14.7%.
Still for that read-out and setting: for `COc1ccc(-c2nc3cnc(Oc4ccccc4)nc3n(Cc3cccs3)c2=O)cc1` the value was -0.524%; for `CCCCCCC1(C)NC(c2ccc3c(c2)OCO3)=CC(c2ccccc2O)N1` (stereo not drawn), -18%; for `COc1ccc(-c2onc(C)c2C)cc1S(=O)(=O)NCC1CCN(Cc2cccc(F)c2)CC1`, -0.795%.
As for `Cc1nc2ccccn2c(=O)c1NC(=O)c1c(F)cccc1F`, the max response, negative = inhibition was 13.4%.
`O=C(CCCn1c(=O)c2cccn2c2cccnc21)NCc1ccc(F)cc1`: the max response, negative = inhibition was 8.91%.
As to `CC(=O)Oc1c2c(c3c(c1CC=C(C)C)O[C@@]14C(=CC5CC1C(C)(C)OC4(C/C=C(\C)C(=O)O)C5=O)C3=O)OC(C)(CCC=C(C)C)C=C2` (stereo partly drawn), the Potency is 3.16 µM (active).
Same read-out and setting: to `O=C(NC(=S)Nc1ccccc1C(=O)O)c1ccc(-c2ccc(Br)cc2)o1` belongs 70.8 µM (active).
Take `CCn1c(CNC(=O)c2ccc(OC)c(OC)c2)nnc1SCC(=O)Nc1ccccc1`: the max response, negative = inhibition is 2.26%.
For `C=C1C(=O)C23C(O)C1CCC2[C@]12COC3(O)C(O)C1C(C)(C)CC[C@H]2O` (stereo partly drawn), the Potency is 14.1 µM (active).
As for `Cc1cc(C)nc(NS(=O)(=O)c2ccc(NC(=O)c3cc(=O)c4ccc(C)c(C)c4o3)cc2)n1`, the max response, negative = inhibition was 19.7%.
With `CCOC(=O)c1nnn(CC(=O)NC(=O)Nc2ccccc2F)c1C(=O)OCC`, the max response, negative = inhibition was 1.08%.
Same read-out and setting: to `COc1ccc(-c2nc3scc(CCNS(=O)(=O)c4cc(F)ccc4OC)n3n2)cc1OC` belongs 0.564%.
Same read-out and setting: to `COc1ccc(-c2nc3ccccc3s2)cc1NC(=O)COc1ccccc1C` belongs 1.1%.
Regarding `c1ccc2c(CNn3cnnc3)cccc2c1`, the max response, negative = inhibition was -17.7%.
With `O=C(O)c1ccc2c(c1)C(=O)N(c1ccc(/C=C/C(=O)c3ccccc3)cc1)C2=O`, the Potency was 20 µM (active).
For `COc1ccc(CCN2C(=O)c3oc4cc(C)cc(C)c4c(=O)c3C2c2ccccc2F)cc1OC` (stereo not drawn), the max response, negative = inhibition is 4.42%.
As for `Cc1ccnc(-n2sc3ccccc3c2=O)n1`, the Potency was 25.1 µM (active).
Regarding `Cc1ccc(OCC(=O)Nc2ccc(Cl)c(-c3nc4ccccc4[nH]3)c2)cc1C`, the max response, negative = inhibition is 2.81%.
